Out of some 330,000 compounds screened, about 7,700 (2.3%) were called active. Another 26% or so got no clear call; they are omitted. This excerpt belongs to a sample that is enriched for actives. Unmarked numbers belong to inactive results. Calls follow the shape of the dose curve; as a rule, active = well fitted inhibition curve with a large enough effect; inconclusive = small, poorly fitted or top-dose-only effect, or effect the other way; inactive = flat fitted curve, though single readings scatter.
Test: qHTS screen for small molecules that inhibit ELG1-dependent DNA repair in human embryonic kidney (HEK293T) cells expressing luciferase-tagged ELG1; also: nearly all actives have a fitted effect of over 55% in size
Conditions: HEK293T ELG1-luciferase reporter, luminescence, 16 h, DNA damage induced by 5-fluorouridine; series mostly up to 46.1 µM; activity change, negative = inhibition: at the top concentration
Excerpt: NIH Molecular Libraries Probe Production Network [MLPCN] NIH Chemical Genomics Center [NCGC] MLPCN Grant: 1 R03 MH092164-01 Assay Provider: Kyungjae Myung, NHGRI, NIH Keywords: MLPCN, qHTS, NCGC, genotoxicity, cancer Assay Overview: Cancer cells divide rapidly compared to normal cells in the body. During cell division, cancer cells need to duplicate their genome by DNA replication. The failure of genome duplication leads to cancer cells' death. Therefore, inhibitors of DNA replication could specifically kill cancer cells. Based on this concept, many chemotherapeutic agents were developed and have been used to treat cancer patients. However, there are a limited number of agents available in the clinical setting, and some of those that do exist have low efficacy and severe side effects. Therefore, if we can find the compounds that effectively block DNA replication either by directly damaging DNA or by inhibiting other cellular mechanisms, the options for cancer treatment will be broadened. With this in mind, we developed a quantitative high-throughput ELG1-luciferase reporter gene assay. Small molecules that specifically block ELG1 function in response to DNA damage can be identified by monitoring the suppression of luciferase activity. Since ELG1 defines a pathway for repairing DNA damage, agents blocking ELG1 function can be used to sensitize cancer cells to chemotherapeutic agents whose mechanism of action involves the induction of DNA damage.
Assay Protocol Summary: For genotoxicity screening, 2,000 cells in 4 uL/well were dispensed into white, solid-bottom 1536-well plates using a solenoid-based dispenser. Following transfer of 1 uL 5-Fluorouridine and 23 nL compound or DMSO vehicle by a pin tool, the plates were incubated 16 hr at 37 °C and 5% CO2. 5 ul ONE-Glo (Promega) was then added to each plate and following a 30 min incubation at room temperature, luciferase activity was quantified on a ViewLux CCD-based plate reader.
% is scaled to controls: 0 for no effect and ±100 for the full control effect; potency is read from the fitted curve at half-maximal effect.

For `O=C(/C=C/c1cccs1)c1cc(Cl)ccc1OC(=O)N1CCOCC1`, the Potency was 18.4 µM (active).
With `O=C(c1cc2nc(-c3ccccc3)cc(-c3ccccc3)n2n1)N1CCC2(CC1)OCCO2` the Potency was 20.6 µM (active).
With `Cc1ncc(CC(=O)n2cc(C(=O)c3cc(Cl)ccc3O)cn2)s1` the Potency was 20.6 µM (active).
In the case of `Cc1ncoc1C(=O)NCCC(c1ccccc1)c1ccccc1`, the Potency is reported as 20.6 µM (active).
For `CCOc1cccc(=NC2CCCCC2)c2c(C)[nH]c(C)c12`, the Potency was 10.3 µM (active).
In the case of `COc1cc(Cn2c(N)c(C(=O)NCc3ccco3)c3nc4ccccc4nc32)cc(OC)c1OC`, the Potency is reported as 3.26 µM (active).
In the case of `COc1cc(-n2c(=S)[nH]c3ccc(C)cc3c2=O)c(Cl)cc1Cl`, the Potency is reported as 16.4 µM (active).
For `CCC(C)n1c(O)c(/C=N/Nc2nc3c(c(=O)n(C)c(=O)n3C)n2C)c(=O)[nH]c1=S` (stereo not given), the Potency was 23.1 µM (active).
In the case of `CCCCCCCCCCCCn1ccc(=N)cc1`, the Potency is reported as 5.8 µM (active).
For `CC[C@H]1CN2CCc3cc(OC)c(OC)cc3[C@@H]2C[C@@H]1C[C@H]1NCCc2cc(OC)c(OC)cc21`, the Potency was 0.259 µM (active).

First: CC(=O)Nc1ccc(C(=O)C(Cc2ccccc2)N(C)C)cc1 (stereo not given)
Second: CC(Cc1ccccc1)NCCC(c1ccccc1)c1ccccc1 (stereo not given)
The “activity change, negative = inhibition” value of the first is higher: 4.04% for the first, -13.5% for the second.

Going from `Cc1nc2ccccc2c(=O)n1-c1ccc(Cl)cc1Cl` to `CCCCn1c(=O)c(C(=O)Nc2ccccc2Cl)c(O)c2ccccc21`, the “activity change, negative = inhibition” value rises from -3.5% to 14.3%.

Going from `COC1=CC=C2[C@H]3Cc4ccc(OC)c5c4[C@@]2(CCN3C)C1O5` (stereo not given in full) to `COc1cccc(OC)c1C(=O)NC(=S)N1C[C@H]2C[C@H](C1)c1cccc(=O)n1C2`, the “activity change, negative = inhibition” value rises from 3.28% to 18%.

First: COC(=O)C1=C(c2cccc(OCc3ccccc3)c2)C[C@@H]2CC[C@H]1N2C(=O)NNCc1ccccc1
Second: COC(=O)C1=C(c2cccc(OCc3ccccc3)c2)C[C@@H]2CC[C@H]1N2C(=O)NCc1ccc(Br)cc1
The “activity change, negative = inhibition” value of the first is lower: -26.5% for the first, -23.4% for the second.

First: COc1ccc(CNCCc2c[nH]c3ccccc23)cc1OC
Second: COc1ccc(CNCCc2ccc3c(c2)OCO3)c(OC)c1OC
The “activity change, negative = inhibition” value of the first is higher: -3.99% for the first, -12.2% for the second.

Going from `O=C(c1cc(-c2ccncc2)nc2ccccc12)N1CCC2(CC1)OCCO2` to `O=C(c1ccccc1[N+](=O)[O-])N1CCC2(CC1)OCCO2`, the “activity change, negative = inhibition” value rises from -25.8% to -2.85%.

Compared with `Cc1cccc(NC(=O)N2CC3CC(C2)c2cccc(=O)n2C3)c1` (stereo not given), `COc1ccccc1NC(=O)N1C[C@@H]2C[C@@H](C1)c1cccc(=O)n1C2` is lower in “activity change, negative = inhibition” value: 23.2% for the first, 7.46% for the second.

Going from `CCN1C(=O)C(=Cc2c(C)n(CC(=O)NCC3CCCO3)c3ccccc23)C(=O)N(CC)C1=S` (stereo not given) to `CCCCCn1c(=O)c(C(=O)NCc2ccccc2)c(O)c2ccccc21`, the “activity change, negative = inhibition” value falls from -1.72% to -26.2%.

Going from `Cc1ccccc1NC(=O)COC(=O)c1cc(C)n(C2CC2)c1C` to `COC(=O)[C@@H]1C(OC(=O)c2ccccc2)CC2CCC1N2C` (stereo not given in full), the “activity change, negative = inhibition” value rises from -17.9% to 2.1%.

Compared with `c1cc2c(cc1C1OCC3C(c4ccc5c(c4)OCO5)OCC13)OCO2` (stereo not given), `Oc1cc2c(cc1CN1CCN(c3ccccc3)CC1)OCO2` is higher in “activity change, negative = inhibition” value: -8.1% for the first, 4.24% for the second.

Going from `CN(C)CCN(CC1CCCN(Cc2ccccc2F)C1)C(=O)Cc1ccc(F)c(F)c1` (stereo not given) to `O=C(Cc1ccc(Cl)cc1)NCCN1CCN(C(=O)Cc2ccc(Cl)cc2)CC1`, the “activity change, negative = inhibition” value falls from -0.923% to -15.8%.

Compared with `CCN(CC)C(=O)Oc1ccc(NC(=O)N2CCOCC2)cc1`, `CCC(=O)c1ccc(OCC(=O)N2CCN(CC(=O)Nc3ccc(C)cc3)CC2)cc1` is higher in “activity change, negative = inhibition” value: -12.4% for the first, 1.39% for the second.

Going from `O=c1[nH]c(O)c(C=Nc2cc(F)cc(F)c2)c(=O)[nH]1` to `COc1ccc2[nH]c3c(c2c1)CCN[C@H]3C`, the “activity change, negative = inhibition” value rises from -9.9% to -0.326%.

First: CCOC(=O)C(O)(c1ccc(NC(=O)c2ccco2)c(OC)c1)C(F)(F)F (stereo not given)
Second: COc1ccc(N2C(=O)/C(=C/c3ccco3)C(=O)NC2=S)cc1
The “activity change, negative = inhibition” value of the first is higher: 10.8% for the first, -10.8% for the second.

Compared with `CC1CCC(N(C)C2CCN(C)CC2)CC1` (stereo not given), `C[C@]12CCC3C(CC[C@H]4C[C@@H](O)CC[C@]34C)C1CC[C@@H]2O` (stereo not given in full) is higher in “activity change, negative = inhibition” value: -6.89% for the first, 5.31% for the second.

Going from `COC(=O)C1=C(c2ccc(Cl)c(C(F)(F)F)c2)C[C@@H]2CC[C@H]1N2C(=O)NC(C)C` to `COC(=O)C1=C(c2ccc(Cl)c(C(F)(F)F)c2)C[C@@H]2CC[C@H]1N2C(=O)NC1CC1`, the “activity change, negative = inhibition” value falls from -3.51% to -20.8%.

First: O=C(O)c1ccccc1NC(=O)C1C2CCC(O2)C1C(=O)O (stereo not given)
Second: CCc1ccc(OCC(=O)N2CCN(CC(=O)Nc3ccccc3Cl)CC2)cc1
The “activity change, negative = inhibition” value of the first is higher: 27.7% for the first, -14.5% for the second.

Compared with `COC(=O)C1=C(c2ccc(F)cc2OCc2ccccc2)C[C@@H]2CC[C@H]1N2C(=O)NCc1ccc(C(C)(C)C)cc1`, `O=C(NC(=S)N1C[C@H]2C[C@H](C1)c1cccc(=O)n1C2)c1ccc(F)cc1` is higher in “activity change, negative = inhibition” value: 1.55% for the first, 1.64% for the second.

First: CN(c1ccccc1)c1ccc([N+](=O)[O-])c2nonc12
Second: Cc1c(Oc2cc(NN3CCCCC3)c([N+](=O)[O-])cc2[N+](=O)[O-])cccc1[N+](=O)[O-]
The “activity change, negative = inhibition” value of the first is lower: -0.77% for the first, 27.2% for the second.

First: C[C@]12CC[C@H](O)CC1=C([N+](=O)[O-])CC1C2CC[C@@]2(C)C1CC[C@@H]2O (stereo not given in full)
Second: c1ccc(CC2CCCCN2)cc1 (stereo not given)
The “activity change, negative = inhibition” value of the first is lower: -28% for the first, 0.138% for the second.
